Structures are written as SMILES. Results filed as inconclusive are left out. Values without a mark were called inactive. The source made the active and inactive calls. The call rests on the fitted dose curve.

The nature of this assay: VSV-G qHTS counterscreen for inhibitors of MERS-S pseudo-typed particle cell entry. Particulars: VSV-G pseudotyped particle cell entry, luciferase counterscreen; series mostly up to 57.1 µM; activity, negative = inhibition: at the top concentration. A general note: In qHTS, concentration-response curves come from the screen itself.
With `Oc1c(Cl)cc(Cl)c(Cl)c1Cc1c(O)c(Cl)cc(Cl)c1Cl`, the Potency was 1.08 µM (active).

For the compound `CNC(=O)c1cc(Oc2ccc(NC(=O)Nc3ccc(Cl)c(C(F)(F)F)c3)c(F)c2)ccn1`, the Potency is 15.2 µM (active).

Consider `CCCCCCCCCCCCOCCOCCOCCOCCOCCOCCOCCOCCOCCO`, for which the Potency is 5.41 µM (active).

As for `O=c1c(C2CC(c3ccc(-c4ccc(Br)cc4)cc3)Cc3ccccc32)c(O)sc2ccccc12` (stereo not drawn), the Potency is 6.07 µM (active).

For the compound `COc1cc(NS(C)(=O)=O)ccc1Nc1c2ccccc2nc2ccccc12`, the Potency was 0.764 µM (active).

`CC(=O)OCC1=C(C(=O)O)N2C(=O)[C@@H](NC(=O)Cc3cccs3)[C@H]2SC1`: the “activity, negative = inhibition” value is -2.27%.

For `C=C(C)[C@H]1Cc2c(ccc3c2O[C@@H]2COc4cc(OC)c(OC)cc4[C@@H]2C3=O)O1`, the Potency is 0.0108 µM (active).

For `CC[C@H](C)C(=O)O[C@H]1C[C@@H](C)C=C2C=C[C@H](C)[C@H](CC[C@@H]3C[C@@H](O)CC(=O)O3)[C@H]21`, the “activity, negative = inhibition” value is -2.55%.

For `C=CC(=O)Nc1cc(Nc2nccc(-c3cn(C)c4ccccc34)n2)c(OC)cc1N(C)CCN(C)C`, the Potency was 30.4 µM (active).

`O=c1[nH]c(=O)n([C@H]2C[C@H](O)[C@@H](CO)O2)cc1C(F)(F)F`: the Potency is 2.41 µM (active).

With `CN(C/C=C/c1ccccc1)Cc1cccc2ccccc12`, the “activity, negative = inhibition” value was -16.4%.

Take `Cc1ccc(NC(=O)c2ccc(CN3CCN(C)CC3)cc2)cc1Nc1nccc(-c2cccnc2)n1`: the Potency was 17.1 µM (active).

As for `C[C@]12CC[C@H](O)C[C@H]1CCC1C2CC[C@]2(C)[C@@H](c3ccc(=O)oc3)C[C@H]3O[C@]132` (stereo partly drawn), the Potency is 4.82 µM (active).

The values are drawn from PubChem BioAssay AID1494156 (National Center for Advancing Translational Sciences (NCATS), 2020).
